Inconclusive results are not listed. Calls of active or inactive are those of the source. Unless noted, calls come from the whole dose curve; as a rule, active = well fitted curve in the direction sought with a large enough effect in the repeat runs; inconclusive = weak or mixed curves; inactive = no such curve, though single readings can be large; an effect the other way counts as inactive or inconclusive.
Assays:
[1] = molecular target: Retinoic acid receptor RXR-alpha (Homo sapiens) (UniProt P19793); test: qHTS assay to identify small molecule agonists of the RXR signaling pathway (AID 1159527; calls by dose curve; note: nearly all actives have a fitted effect of over 35% in size)
In short: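 Fluorescence ratio readout (460 vs 530 nm) from GeneBLAzer RXR-alpha HEK 293T cells after 16 hr compound treatment; cells seeded 5 hr beforehand in low-serum, charcoal-stripped medium.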

[2] = qHTS assay to identify small molecule agonists of the RXR signaling pathway - cell viability counter screen (AID 1159529);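 note: HEK 293T cells carrying an RXR-alpha UAS beta-lactamase reporter; series mostly up to about 77 µM; nearly all actives have a fitted effect of over 50% in size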
In short: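 Viability read-out for the RXR-alpha agonist qHTS: luminescent CellTiter-Glo signal after 30 min at RT. HEK 293T bla reporter cells, 2% charcoal-stripped FBS, 16 hr compound incubation; tetraoctyl ammonium bromide as cytotoxic control.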

[3] = qHTS assay to identify small molecule antagonists of the retinoid acid receptor (RAR) signaling pathway - cell viability counter screen (AID 1159551); note: nearly all actives have a fitted effect of over 35% in size
In short: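 Seed C3RL4 cells; next day add compound, then retinol to 1 uM final; incubate 6 h at 37 C; add CellTiter-Glo; read luminescence after 30 min at RT.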

[4] = qHTS assay to identify small molecule antagonists of the retinoic acid receptor (RAR) signaling pathway (AID 1159552; note: nearly all actives have a fitted effect of over 50% in size)
In short: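 Using a RARE-driven luciferase construct in C3RL4 cells, retinol at 1 uM final provided the agonist stimulus while compounds were co-applied. After 6 hours at 37 C, luminescence was recorded to flag inhibitors of retinol signaling.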

[5] = qHTS assay to identify small molecule agonists of the retinoic acid receptor (RAR) signaling pathway (AID 1159553)
In short: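 Activation of retinol signaling was monitored via a RARE luciferase reporter in C3RL4 cells. After 6 hr compound treatment at 37 C, detection reagent was added for 30 min at room temperature before luminescence reading.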

[6] = qHTS assay to identify small molecule antagonists of the estrogen related receptor (ERR) signaling pathway from Tox21 library - cell viability counter screen (AID 1224834); note: nearly all actives have a fitted effect of over 30% in size
In short: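 CellTiter-Fluor fluorescence measured; ERR cells; 17.5 h compound incubation at 37 C; 30 min reagent step.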

[7] = molecular target: Luciferin 4-monooxygenase (Photinus pyralis) (UniProt P08659); test: qHTS assay to identify small molecule inhibitors of firefly luciferase (AID 1224835); note: series mostly up to about 120 µM; nearly all actives have a fitted effect of over 25% in size
In short: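 Inhibition of purified Photinus luciferase is measured by luminescence. Substrate levels (D-luciferin, ATP) sit at their KM values. Each compound is tested in a concentration series.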

[8] = qHTS assay to identify small molecule agonists of the constitutive androstane receptor (CAR) signaling pathway - cell viability counter screen (AID 1224836); note: series mostly up to about 92 µM; nearly all actives have a fitted effect of over 45% in size
In short: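 Multiplexed viability check: HepG2-CYP2B6-hCAR cells, 15-point compound dosing, 0.75 uM PK11195 final, 23 h at 37 C, CellTiter-Fluor fluorescence.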

[9] = qHTS assay to identify small molecule antagonists of the constitutive androstane receptor (CAR) signaling pathway - cell viability counter screen (AID 1224837); note: series mostly up to about 92 µM; nearly all actives have a fitted effect of over 45% in size
In short: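 Using CellTiter-Fluor, viability is scored in HepG2 cells stably carrying hCAR and a 2.2kb CYP2B6 reporter after 23 hr compound exposure across 15 concentrations, with CITCO present at 50 nM.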

[10] = molecular target: Nuclear receptor subfamily 1 group I member 3 (Homo sapiens) (UniProt Q14994); test: qHTS assay to identify small molecule antagonists of the constitutive androstane receptor (CAR) signaling pathway (AID 1224838);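 note: HepG2 cells stably expressing hCAR with CYP2B6 luciferase reporter stimulated by CITCO; nearly all actives have a fitted effect of over 40% in size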
In short: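 Reporter luminescence was quantified after 24 h exposure of hCAR/CYP2B6-2.2kb double-stable HepG2 cells to compounds at 15 concentrations in the presence of 50 nM CITCO final.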

[11] = molecular target: Nuclear receptor subfamily 1 group I member 3 (Homo sapiens) (UniProt Q14994); test: qHTS assay to identify small molecule agonists of the constitutive androstane receptor (CAR) signaling pathway (AID 1224839);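 note: HepG2 cells stably carrying human CAR and a CYP2B6 luciferase reporter; series mostly up to about 92 µM; nearly all actives have a fitted effect of over 15% in size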
In short: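 Using human hepatoma HepG2 cells engineered with hCAR and a CYP2B6-2.2kb reporter, 15-concentration compound series were incubated 24 h alongside PK11195 at 0.75 uM final, with luminescence quantified afterwards.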

[12] = qHTS assay to identify small molecule antagonists of the estrogen related receptor signaling pathway with the pleiotropic PPARgamma coactivator (PGC) from Tox21 10K library - cell viability counter screen (AID 1224840; active = well fitted cell-killing curve with a large enough effect in the repeat runs, not every such curve was filed as active; note: nearly all actives have a fitted effect of over 40% in size)
In short: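 Here the PGC/ERR cells serve as a cytotoxicity control: they are exposed to compounds for 17.5 hours at 37 C, and live-cell signal is quantified using CellTiter-Fluor fluorescence.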

[13] = qHTS assay to identify small molecule antagonists of the estrogen related receptor (ERR) signaling pathway - cell viability counter screen (AID 1224818);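 note: series mostly up to about 46 µM; viability measured after 17.5 h of compound exposure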
In short: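 In the same ERR cell assay, compound-treated wells (17.5 h, 37 C) were multiplexed with a fluorogenic viability reagent, CellTiter-Fluor, read after 30 min to flag cytotoxic substances.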

[14] = qHTS assay to identify small molecule antagonists of the estrogen related receptor (ERR) signaling pathway (AID 1224819;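 note: luminescence from an ERR-driven luciferase reporter measured with One-Glo reagent; series mostly up to about 46 µM; nearly all actives have a fitted effect of over 50% in size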)
In short: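 qHTS in ERR cells, 2,000/well, 1536 format. Cpd (DMSO) added after 6 h settle, 18 h 37 C. One-Glo luminescence, 30 min RT.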

[15] = qHTS assay to identify small molecule agonists of the estrogen related receptor (ERR) signaling pathway (AID 1224820)
In short: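 Quantitative HTS of the LOPAC library used NTP ERR reporter cells treated 18 h at 37 C. Signal is luminescence after One-Glo addition and a 30 min room-temperature incubation.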

[16] = system: estrogen-related receptor alpha (ERRalpha) with PGC-1alpha coactivator, human; test: qHTS assay to identify small molecule antagonists of the estrogen related receptor signaling pathway with the pleiotropic PPARgamma coactivator (PGC) (AID 1224821; calls by dose curve;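 note: series mostly up to about 46 µM; lower luminescence signal means antagonism of PGC/ERR signalling; nearly all actives have a fitted effect of over 50% in size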)
In short: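 Quantitative HTS for antagonism: PGC/ERR cells received compounds after 6 h attachment and were incubated 18 h at 37 C, with luminescence (One-Glo) as the endpoint.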

[17] = qHTS assay to identify small molecule antagonists of the estrogen related receptor signaling pathway with the pleiotropic PPARgamma coactivator (PGC) cell viability counter screen (AID 1224822; note: series mostly up to about 46 µM)
In short: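 Compounds in DMSO, with positive and negative controls, were applied to PGC/ERR cells (2,000/well) and left 17.5 h at 37 C before CellTiter-Fluor detection.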

[18] = qHTS assay to identify small molecule agonists of the estrogen related receptor signaling pathway with the pleiotropic PPARgamma coactivator (PGC) (AID 1224823)
In short: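 Cell-based luciferase assay in the NTP-supplied PGC/ERR line, 2,000 cells/well; 18 h compound exposure at 37 C, luminescence after One-Glo.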

[19] = qHTS assay to identify small molecule antagonists of the estrogen related receptor signaling pathway with the pleiotropic PPARgamma coactivator (PGC) from Tox21 10K library (AID 1224841; call rule not given here)
In short: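 Each well held 2,000 PGC/ERR cells, pre-incubated six hours (37 C, 5% CO2). Test substances in DMSO were added by pin tool and left for 18 h at 37 C before luciferase detection by One-Glo.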

[20] = qHTS assay to identify small molecule agonists of the estrogen related receptor signaling pathway with the pleiotropic PPARgamma coactivator (PGC) from Tox21 10K library (AID 1224842); note: nearly all actives have a fitted effect of over 15% in size
In short: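 Luminescence from One-Glo (30 min, room temperature) measured after PGC/ERR cells had 18 h at 37 C with pinned compound (23 nL in DMSO). Cells had been seeded at 2,000 per well and pre-incubated 6 h.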

Measured: Potency

Sequence of Retinoic acid receptor RXR-alpha (Homo sapiens) (P19793 whole entry, looked up): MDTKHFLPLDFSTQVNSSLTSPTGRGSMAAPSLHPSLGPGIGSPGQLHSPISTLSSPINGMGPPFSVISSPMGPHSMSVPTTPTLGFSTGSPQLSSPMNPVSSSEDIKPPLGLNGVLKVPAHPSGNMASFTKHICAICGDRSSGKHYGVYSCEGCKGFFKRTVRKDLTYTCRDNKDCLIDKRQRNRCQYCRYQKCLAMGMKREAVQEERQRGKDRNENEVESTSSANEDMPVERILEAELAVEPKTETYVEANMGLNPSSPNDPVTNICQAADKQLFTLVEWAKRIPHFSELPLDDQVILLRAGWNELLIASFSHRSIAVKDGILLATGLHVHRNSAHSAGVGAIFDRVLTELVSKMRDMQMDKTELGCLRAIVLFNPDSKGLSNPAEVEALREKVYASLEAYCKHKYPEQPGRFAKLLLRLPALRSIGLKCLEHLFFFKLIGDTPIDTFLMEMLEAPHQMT
Sequence of Nuclear receptor subfamily 1 group I member 3 (Homo sapiens) (Q14994 whole entry, looked up): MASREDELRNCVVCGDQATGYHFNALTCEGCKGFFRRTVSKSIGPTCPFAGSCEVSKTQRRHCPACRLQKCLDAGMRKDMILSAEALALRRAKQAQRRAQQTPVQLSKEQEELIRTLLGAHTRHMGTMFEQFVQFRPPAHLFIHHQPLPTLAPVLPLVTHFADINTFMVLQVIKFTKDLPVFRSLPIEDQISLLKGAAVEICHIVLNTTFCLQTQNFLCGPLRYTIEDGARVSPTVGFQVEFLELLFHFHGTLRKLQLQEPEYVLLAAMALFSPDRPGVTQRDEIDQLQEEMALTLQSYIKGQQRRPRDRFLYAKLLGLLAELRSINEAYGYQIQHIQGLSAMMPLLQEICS
Sequence of Luciferin 4-monooxygenase (Photinus pyralis) (P08659 whole entry, looked up): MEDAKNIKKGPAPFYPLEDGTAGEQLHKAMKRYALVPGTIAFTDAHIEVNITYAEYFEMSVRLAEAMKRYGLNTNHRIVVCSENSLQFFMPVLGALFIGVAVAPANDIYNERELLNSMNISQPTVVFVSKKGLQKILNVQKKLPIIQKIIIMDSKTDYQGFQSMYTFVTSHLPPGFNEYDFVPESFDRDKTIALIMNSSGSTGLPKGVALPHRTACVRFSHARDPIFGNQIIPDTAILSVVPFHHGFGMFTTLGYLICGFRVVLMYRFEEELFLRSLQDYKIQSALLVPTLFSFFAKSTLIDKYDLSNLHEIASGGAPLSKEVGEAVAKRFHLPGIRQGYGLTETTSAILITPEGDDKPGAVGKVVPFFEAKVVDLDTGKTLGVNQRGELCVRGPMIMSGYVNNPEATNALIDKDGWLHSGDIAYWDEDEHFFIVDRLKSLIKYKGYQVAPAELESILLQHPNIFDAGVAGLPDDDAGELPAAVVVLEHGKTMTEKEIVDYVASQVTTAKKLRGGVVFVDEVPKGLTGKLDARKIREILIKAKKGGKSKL

CCN(O)CC
not listed: [13] | [14] | [15] | [16] | [17] | [18] | [19] | [20]
inactive: all other assays above

COC(C)CCO (stereo not given)
inactive: [1] | [2] | [3] | [4] | [5] | [6] | [7] | [8] | [9] | [10] | [11]

CCCN(CCC)C(=O)C(CCC(=O)O)NC(=O)c1ccccc1 (stereo not given)
not listed: [11] | [12]
inactive: all other assays above

CC(C)C(=O)OCC(C)(C)C(O)C(C)C (stereo not given)
inactive: [1] | [2] | [3] | [4] | [5] | [6] | [7] | [8] | [9]

CCCCCCn1c(=O)c2c(ncn2C)n(C)c1=O
not listed: [13] | [14] | [15] | [16] | [17] | [18]
inactive: all other assays above

CCCCNc1cc(C(=O)O)cc(S(N)(=O)=O)c1Oc1ccccc1
not listed: [10] | [11] | [14] | [15] | [16] | [18] | [19] | [20]
inactive: all other assays above

Cc1ccsc1C(=CCCN1CCC[C@@H](C(=O)O)C1)c1sccc1C
not listed: [13] | [14] | [15] | [16] | [17] | [18] | [19] | [20]
inactive: all other assays above

NC/C=C/C(=O)O
inactive: all assays above

C=CCc1cc(OC)c(O)c(C(=O)NCCO)c1
not listed: [13] | [14] | [15] | [16] | [17] | [18] | [19] | [20]
inactive: all other assays above

Reference: PubChem BioAssay (Tox21)
